# Only some compounds are listed: those with a hit (about 7.3% of all), similar ones and a draw of the others.
# NPC1 promoter act = NPC1 promoter activation; Huh7 NPC1 promoter luciferase reporter, 24 h; Potency, µM (doses to about 9.22 µM), inactives show at the highest dose activation, most hits filed as activators; 2.4% of 320,000 active; note: % of control where 0% means no effect; nearly all actives have a fitted effect of over 60% in size
#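 Huh7 cells stably carrying NPC1 promoter–luciferase, plated in Opti-MEM with 10% FBS for 2 h, were exposed to compound in DMSO for 24 h at 37 °C; luciferase reagent was added for 10 min and luminescence read.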
# ELG1 genotoxic = genotoxicity induction in ELG1-luciferase HEK293T cells. HEK293T ELG1-luciferase reporter, luminescence, 16 h. Potency, µM (highest dose often 46 µM), inactives show at the highest dose activity change, positive = activation, hits mostly activators. 1.3% of 330,000 active; note: % of control where 0% means no effect; nearly all actives have a fitted effect of over 60% in size
#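 Screening used a luciferase reporter fused to human ELG1 in HEK293T cells. Luminescence was read on a CCD plate imager after 16 hr exposure and 30 min ONE-Glo incubation.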
# Rab9 promoter act = Rab9 promoter activation; Huh7 Rab9 promoter-luciferase reporter, luminescence, 24 h; 2.8% of 320,000 active; AID 485297; Potency, µM (highest dose often 9.22 µM), for the others: top-dose activation, negative = inhibition, actives largely listed as activators; note: % of control where 0% means no effect; nearly all actives have a fitted effect of over 60% in size
#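 Quantitative HTS format; Huh7 Rab9-luciferase reporter cells (1500/well) receive compound 2 h post-plating, incubate 24 h at 37 °C, then get luciferase reagent for 10 min before luminescence reading.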
# KinaseGlo FLuc = blocks Kinase-Glo luciferase, a counter-screen artifact; Kinase-Glo luciferase, ATP luminescence, 8 min; Potency, µM (series often up to 38.3 µM), inactives show top-dose activity change, negative = inhibition, hits mostly inhibitors; 0.28% of 200,000 active; note: % is set by controls: 0 for no effect and ±100 for the full control effect; nearly all actives have a fitted effect of over 60% in size
#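 Substrate mix (final 50 mM imidazole pH 7.2, 50 mM KCl, 7 mM MgCl2, 10 uM ATP, 0.01% Tween 20, 0.05% BSA) plus pin-tool compound, then Kinase-Glo detection mix; 8 min ambient, luminescence read.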
# FLuc counter = firefly luciferase modulation, counter-screen for miR-21 project; P08659; purified FLuc, Km substrates, luminescence inhibition; Potency, µM (titrated, usually from 57.5 µM), inactives show top-dose activity change, negative = inhibition, most hits filed as inhibitors; 6.9% of 360,000 active; AID 588342;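 note: plate controls were vehicle for no effect and reference inhibitor for full effect; nearly all actives have a fitted effect of over 55% in size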
# Target sequence (P08659 whole entry, looked up): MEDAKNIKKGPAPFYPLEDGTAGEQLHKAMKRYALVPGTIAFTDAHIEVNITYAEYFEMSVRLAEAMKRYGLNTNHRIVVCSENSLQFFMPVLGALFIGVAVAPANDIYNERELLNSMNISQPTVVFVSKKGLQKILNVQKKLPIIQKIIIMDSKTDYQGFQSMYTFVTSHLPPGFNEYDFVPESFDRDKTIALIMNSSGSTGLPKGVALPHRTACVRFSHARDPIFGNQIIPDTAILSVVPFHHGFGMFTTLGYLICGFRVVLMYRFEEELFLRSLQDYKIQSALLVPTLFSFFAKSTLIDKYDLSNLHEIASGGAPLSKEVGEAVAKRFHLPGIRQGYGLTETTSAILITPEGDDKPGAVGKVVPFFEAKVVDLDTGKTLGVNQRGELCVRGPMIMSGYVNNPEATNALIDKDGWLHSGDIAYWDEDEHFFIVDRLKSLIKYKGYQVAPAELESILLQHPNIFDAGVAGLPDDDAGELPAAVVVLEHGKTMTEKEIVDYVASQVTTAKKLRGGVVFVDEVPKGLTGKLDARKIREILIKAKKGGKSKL
#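 Biochemical qHTS of compounds, final roughly 60 µM downward over six points, against 10 nM purified firefly luciferase using Km concentrations of substrates (10 uM D-luciferin, 10 uM ATP) in Tris acetate pH 7.5 buffer; luminescence output.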
# SMN2 splice enh = SMN2 splice variant enhancement; 2.8% of 210,000 active; Potency, µM (titrated, usually from 46.1 µM), without a hit: at the highest dose activity change, positive = activation, most hits filed as activators; HEK293 SMN2-luciferase splicing reporter, luminescence, 30-36 h; AID 1458; note: % of control where 0% means no effect; nearly all actives have a fitted effect of over 55% in size
#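 HEK293 cells carry an SMN2 minigene-luciferase reporter in which exon 7 inclusion puts luciferase in frame. Cells were seeded at 2000 cells/well, attached for 10-12 hours, then exposed to compounds for 30-36 hours at 37C before ONE-Glo luminescence.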
# * hit, by the source's call; ? = inconclusive; . = no result shown; [ ] = remark or other dose. Calls come from the whole dose curve; as a rule, active = well fitted curve in the direction sought with a large enough effect; inconclusive = small, poorly fitted or top-dose-only effect, or another doubt; inactive = no such curve, though single readings can be large; an effect the other way counts as inactive or inconclusive. Potency is the fitted concentration of half-maximal effect.
SMILES,NPC1 promoter act,ELG1 genotoxic,Rab9 promoter act,KinaseGlo FLuc,FLuc counter,SMN2 splice enh
c1ccc(-n2nnnc2SCc2cn3ccccc3n2)cc1,6.9%,-3.7%,8.2%,-1.9%,-3.2%,9.2%
O=C(CCC(=O)c1ccc(Cl)cc1)OCC(=O)c1ccccc1,-2.1%,-2.7%,0.9%,3.3%,-17.3%,33.5%
Cc1cc(C)cc(OCC(=O)N(Cc2ccc(Cl)cc2)CC2CCCO2)c1 (stereo unspecified),.,.,.,.,-6.0%,.
CCN(CC)CCn1c(NCc2ccc(C)o2)nc2ccccc21,2.1%,-5.3%,-5.5%,-3.2%,2.8%,3.8%
Cc1cccc(NC(=O)N[C@@H](C)C(=O)O)c1,1.4%,0.4%,-6.6%,9.6%,3.0%,26.2%
CCN(Cc1ccccc1)C(=O)c1cc(-c2ccccc2)n[nH]1,.,.,.,.,15.1µM*,.
N#Cc1cccnc1Nc1ccc(Cl)cc1,9.7%,1.9%,0.5%,-2.0%,2.1%,-11.1%
COCCNC(=O)CN1C(=O)c2cccc3cccc1c23,-8.2%,-3.1%,3.7%,.,-10.6%,.
CCOc1ccc(NC(=O)c2ccco2)c([N+](=O)[O-])c1,2µM*,?,1.58µM*,0.1%,2.39µM*,14.1µM*
CCCN(C(=O)c1nn(-c2ccc(OC)c(Cl)c2)c(=O)c2c1c1ccccc1n2C)c1ccccc1F,.,.,.,.,-0.8%,1.9%
Cc1nn(-c2ccccc2)c(OC(=O)c2ccc(Cl)cc2)c1S(=O)(=O)c1ccccc1,.,.,.,.,?,-4.1%
Cc1cc(C(=O)CSc2ncccn2)c(C)n1-c1cccc(F)c1,3.55µM*,10.3µM*,1.41µM*,0.5%,2.39µM*,?
S=c1[nH]nc(-c2ccc3c(c2)OCO3)n1-c1ccccc1,-2.0%,-1.3%,-5.8%,-0.1%,-1.5%,-5.9%
Cc1ccc(S(=O)(=O)NC2CCCC2)cc1C,0.1%,-1.3%,3.6%,-2.3%,-1.7%,-0.8%
CSc1n[nH]c(-c2ccc(C(F)(F)F)cc2)n1,?,?,?,.,16.9µM*,.
O=C(O)c1cccc(COc2ccc3c(c2)CCC3)c1,3.55µM*,?,3.16µM*,.,0.0675µM*,.
c1ccc(CSc2nnc(Cc3ccccc3)o2)cc1,18.9%,?,?,-2.0%,23.9µM*,?
CCC(C)(C)NC(=O)C(c1ccc(F)cc1)N(Cc1cccc(OC)c1)C(=O)c1cnccn1 (stereo unspecified),-5.9%,11.6%,6.5%,0.7%,1.8%,.
COc1ccc(C(=O)N/N=C/c2ccc(SC)cc2)cc1,6.2%,-1.6%,3.1%,2.7%,6.75µM*,10.9%
C/C(=N\NC(=S)Nc1ccccc1C)c1ccc(O)cc1,0.9%,3.2%,9.3%,-0.3%,21.3µM*,-10.0%
CC(=O)Nc1ccc(C(=O)COC(=O)Cc2ccsc2)c(F)c1,.,0.7%,.,.,.,.
Cc1cc(C)c(NC(=O)CSc2cn(CC(=O)N3CCOCC3)c3ccccc23)c(C)c1,.,.,.,.,-5.5%,.
O=C(O)c1cccc(OCc2ccccc2Cl)c1,?,3.8%,?,2.1%,9.53µM*,.
COc1cccc(-c2nc3ccc([N+](=O)[O-])cc3o2)c1,?,?,2.24µM*,?,1.51µM*,15.8µM*
COc1ccc(/C=C/C(=O)NC(=S)NCc2ccccc2)cc1OC,-7.1%,8.4%,-5.1%,.,-2.3%,.
SMILES,NPC1 promoter act,ELG1 genotoxic,Rab9 promoter act,KinaseGlo FLuc,FLuc counter,SMN2 splice enh
O=C(CCCN1C(=O)/C(=C/c2ccccc2Cl)SC1=S)NCCCN1CCOCC1,-12.6%,-18.4%,-11.3%,.,16.9µM*,.
CC(C)(C)c1ccc(/C=C/C(=O)Nc2nncs2)cc1,0.794µM*,2.59µM*,0.708µM*,0.7%,0.953µM*,?
CCOc1ccc(NC(=O)c2ccc(CC)s2)c([N+](=O)[O-])c1,?,?,2.24µM*,-4.1%,-5.1%,.
Cc1cccc(-n2cc(CNCCN3CCOC3=O)c(-c3cccc(F)c3)n2)c1,-0.8%,3.0%,11.9%,.,9.53µM*,.
O=c1c2cc3c(cc2nc2sc(Nc4ccccc4)nn12)OCO3,.,.,.,.,3.01µM*,16.2%
Fc1ccc(-n2nnc(-c3cccnc3Cl)n2)cc1,1.58µM*,5.8µM*,0.355µM*,.,2.39µM*,.
O=C(Nc1cccnc1)c1cc(-c2ccc(Br)cc2)on1,-0.5%,5.8µM*,0.1%,-3.9%,2.13µM*,10.7%
CCCCOc1ncnc2c1[nH]c1ccccc12,-5.2%,0.4%,-12.9%,-2.8%,10.7µM*,-76.6%
Cc1ccc(NC(=O)C(=O)NN=C2CCCC2)cc1C,18.6%,6.8%,?,-3.3%,13.5µM*,.
COCCNC(=O)c1cc(-c2ccccc2OC)on1,8.7%,?,?,1.8%,21.3µM*,35.6%
Cc1ccc(S(=O)(=O)Nc2cc3c(C(=O)Nc4ccccc4)c(C)oc3c3ccccc23)cc1,-2.0%,-0.2%,-2.6%,1.1%,1.3%,5.7%
Cc1cc(C)c2oc(-c3cccc(N)c3)nc2c1,3.55µM*,?,?,.,3.79µM*,.
COc1ccc(OCC(=O)Nc2ccc3c(c2)CCC3)cc1,-5.6%,-0.9%,15.8%,.,.,.
Cc1cc(C)c2c(c1)C(=O)/C(=C/c1ccc(C(=O)O)cc1)CC2,18.9%,13.9%,19.8%,.,19µM*,.
C=CCn1c(C)cc(C(=O)COC(=O)[C@@H](NC(=O)c2ccccc2Cl)C(C)C)c1C,?,?,?,?,0.151µM*,-2.1%
Cc1ccc(Nc2nc(-c3ccncc3)cs2)cc1,2.24µM*,?,1.26µM*,-2.6%,0.953µM*,.
O=C(OCC(=O)N1CCOCC1)c1ccccc1Cc1ccccc1,1.58µM*,13µM*,3.16µM*,-17.4%,9.53µM*,11.2µM*
Cc1ccc2cc(C(c3nnnn3C3CCCC3)N3CCOCC3)c(=O)[nH]c2c1C (stereo unspecified),-1.5%,6.9%,-2.8%,-0.6%,0.3%,-16.6%
C/C(=N\OC(=O)c1ccc(Cl)cc1)c1sc(-c2ccccc2)nc1C,3.98µM*,?,3.98µM*,-2.2%,3.9%,?
COC(=O)c1ccc2c(c1)C(C)(C)C(/C=C/c1ccc(OC)c(OC)c1OC)=[N+]2C,-46.3%,-1.9%,-51.6%,-5.1%,?,-77.1%
O=C(CCc1ccccc1)Nc1cccc([N+](=O)[O-])c1,7.6%,-1.2%,0.5%,5.0%,-14.1%,9.4%
CCCCNS(=O)(=O)c1ccc(S(=O)(=O)N2CCC3(CC2)OCCO3)cc1,2.2%,-2.5%,-1.9%,-0.7%,0.8%,-23.5%
